According to PubChem BioAssay AID1159580 (chemical genetic matrix, 2015):
In all, about 5,500 compounds went through this assay and about 2,000 (36%) were called active. Roughly 18% stayed inconclusive and do not appear here. Cut-off read from the data, not from the text of the source: active = normalized growth mostly below about 0.91 (no sharp cut-off); inconclusive = no clear call, values can overlap the other calls; inactive = mostly above about 0.92. Some of the results follow.

Assay: chemical genetic growth profiling, strain panel (AID 1159580);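 note: tested at 20 µM; growth read once vehicle control cultures reached saturation at 30 °C; 1 = growth at the plate median or of vehicle wells; lower values mean less growth of the strain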
Details: S. cerevisiae deletion strains, growth OD
[1] = locus YDR150W, strain NUM1, hits give low values
[2] = locus YMR307W, strain GAS1, hits give low values
[3] = locus YPL055C, strain LGE1, hits give low values

Measured: normalized growth

C[C@]12C=CC(=O)C=C1CC[C@H]1[C@@H]3C[C@@H](O)[C@](O)(C(=O)CO)[C@@]3(C)C[C@H](O)[C@@]12F
inactive: locus YAL040C, strain CLN3, hits give low values 1.02 | locus YCL061C, strain MRC1 (second series), hits give low values 1.01 | [1] 1 | locus YDR363W, strain ESC2, hits give low values 1.05 | locus YER002W, strain NOP16, hits give low values 1.01 | locus YGR078C, strain PAC10, hits give low values 1 | [2] 1.02 | locus YNL128W, strain TEP1, hits give low values 1.01 | locus YNL153C, strain GIM3, hits give low values 1 | locus YNL175C, strain NOP13, hits give low values 1 | locus YNL197C, strain WHI3, hits give low values 0.987 | locus YNL224C, strain SQS1, hits give low values 1.01 | locus YOR083W, strain WHI5 (second series), hits give low values 1.01 | [3] 1.03

CSCCC(NC=O)C(=O)NC(CC(C)C)C(=O)NC(Cc1ccccc1)C(=O)O (centres undefined)
inactive: locus YAL013W, strain DEP1, hits give low values 1.01 | locus YAL021C, strain ccr4, hits give low values 1.01 | locus YAL026C, strain drs2, hits give low values 1 | locus YAL030W, strain snc1, hits give low values 1 | locus YBL061C, strain skt5, hits give low values 1 | locus YBR009C, strain hhf1, hits give low values 1 | locus YBR021W, strain FUR4, hits give low values 0.998 | locus YBR023C, strain chs3, hits give low values 1 | locus YBR171W, strain sec66, hits give low values 0.998 | locus YBR229C, strain ROT2, hits give low values 1 | locus YBR231C, strain swc5, hits give low values 0.997 | locus YBR279W, strain paf1, hits give low values 1.01 | locus YCL011C, strain gbp2, hits give low values 1 | locus YCL016C, strain dcc1, hits give low values 1 | locus YCL029C, strain bik1, hits give low values 0.983 | locus YCL061C, strain MRC1, hits give low values 1.01 | locus YCL069W, strain vba3, hits give low values 1.01 | locus YCR088W, strain abp1, hits give low values 0.999 | locus YDL005C, strain med2, hits give low values 0.988 | locus YDL035C, strain GPR1, hits give low values 0.999 | locus YDL040C, strain nat1, hits give low values 1 | locus YDL074C, strain BRE1, hits give low values 1.03 | locus YDL101C, strain DUN1, hits give low values 1.02 | locus YDL134C, strain PPH21, hits give low values 0.996 | locus YDL185W, strain tfp1, hits give low values 0.994 | locus YDL192W, strain arf1, hits give low values 0.994 | locus YDR001C, strain nth1, hits give low values 1 | locus YDR069C, strain doa4, hits give low values 1 | locus YDR101C, strain arx1, hits give low values 1 | locus YDR137W, strain rgp1, hits give low values 1.01 | [1] 1.01 | locus YDR159W, strain sac3, hits give low values 1 | locus YDR162C, strain NBP2, hits give low values 1 | locus YDR195W, strain ref2 0.97 | locus YDR297W, strain sur2, hits give low values 0.99 | locus YDR318W, strain mcm21, hits give low values 1.01 | locus YDR334W, strain swr1, hits give low values 1.01 | locus YDR335W, strain msn5, hits give low values 1 | locus YDR388W, hits give low values 1 | locus YDR392W, strain spt3, hits give low values 1.01 | locus YDR502C, strain sam2, hits give low values 1 | locus YEL003W, strain gim4, hits give low values 1 | locus YEL037C, strain rad23, hits give low values 1.01 | locus YEL061C, strain CIN8 (second series), hits give low values 1.02 | locus YEL061C, strain CIN8, hits give low values 1.01 | locus YER015W, strain faa2, hits give low values 1 | locus YER016W, strain bim1, hits give low values 1 | locus YER110C, hits give low values 1.01 | locus YER111C, strain swi4, hits give low values 1 | locus YER155C, strain BEM2 (second series), hits give low values 0.995 | locus YER155C, strain BEM2, hits give low values 1.01 | locus YER167W, strain BCK2, hits give low values 0.995 | locus YFR010W, strain ubp6, hits give low values 1 | locus YGL078C, strain dbp3, hits give low values 0.99 | locus YGL086W, strain mad1, hits give low values 1 | locus YGL167C, strain pmr1, hits give low values 1 | locus YGL173C, strain kem1, hits give low values 1.01 | locus YGL227W, strain vid30, hits give low values 0.992 | locus YGL240W, strain doc1, hits give low values 1 | locus YGL248W, strain PDE1, hits give low values 1.01 | locus YGL253W, strain hxk2, hits give low values 0.995 | locus YGR135W, strain pre9, hits give low values 1 | locus YGR252W, strain gcn5, hits give low values 1.01 | locus YHR013C, strain ard1, hits give low values 1 | locus YHR027C, strain rpn1, hits give low values 0.986 | locus YHR030C, strain SLT2, hits give low values 0.998 | locus YHR079C, strain IRE1 (second series), hits give low values 1 | locus YHR094C, strain hxt1, hits give low values 1 | locus YHR129C, strain ARP1, hits give low values 1.01 | locus YHR142W, strain chs7, hits give low values 1.01 | locus YHR200W, strain rpn10, hits give low values 0.98 | locus YIL066C, strain RNR3, hits give low values 0.996 | locus YIL073C, strain SPO22, hits give low values 1.01 | locus YIL125W, strain kgd1, hits give low values 0.998 | locus YIR030C, strain dcg1, hits give low values 0.99 | locus YJL092W, strain hpr5, hits give low values 0.993 | locus YJL095W, strain BCK1 (second series), hits give low values 1 | locus YJL095W, strain BCK1, hits give low values 1.03 | locus YJL115W, strain asf1, hits give low values 1.01 | locus YJL129C, strain trk1, hits give low values 1 | locus YJL134W, strain LCB3, hits give low values 1 | locus YJL154C, strain vps35, hits give low values 1 | locus YJL164C, strain tpk1, hits give low values 1.01 | locus YJL166W, strain qcr8, hits give low values 1.03 | locus YJL168C, strain set2, hits give low values 1.01 | locus YJL187C, strain SWE1 (second series), hits give low values 1.04 | locus YJL187C, strain SWE1, hits give low values 0.999 | locus YJR043C, strain POL32, hits give low values 0.992 | locus YJR075W, strain HOC1, hits give low values 1.02 | locus YKL009W, strain mrt4, hits give low values 1.01 | locus YKL068W, hits give low values 0.996 | locus YKL085W, strain MDH1 (second series), hits give low values 0.995 | locus YKL085W, strain MDH1, hits give low values 0.995 | locus YKL160W, strain elf1, hits give low values 1.01 | locus YKL190W, strain CNB1, hits give low values 1.01 | locus YKR001C, strain vps1, hits give low values 0.992 | locus YKR026C, strain gcn3, hits give low values 0.994 | locus YKR091W, strain srl3, hits give low values 1.01 | locus YLL001W, strain dnm1, hits give low values 1 | locus YLL026W, hits give low values 0.996 | locus YLL041C, strain sdh2, hits give low values 1.01 | locus YLR027C, strain aat2, hits give low values 0.988 | locus YLR039C, strain RIC1, hits give low values 1 | locus YLR058C, strain SHM2, hits give low values 1.02 | locus YLR102C, strain apc9, hits give low values 1 | locus YLR221C, strain rsa3, hits give low values 0.998 | locus YLR258W, strain gsy2, hits give low values 1.02 | locus YLR262C, strain YPT6 (second series), hits give low values 1.02 | locus YLR262C, strain YPT6, hits give low values 1.05 | locus YLR268W, strain sec22, hits give low values 1 | locus YLR320W, strain mms22, hits give low values 0.998 | locus YLR330W, strain CHS5, hits give low values 1.01 | locus YLR342W, strain FKS1 (second series), hits give low values 1.01 | locus YLR342W, strain FKS1, hits give low values 1 | locus YLR357W, strain rsc2, hits give low values 0.971 | locus YLR370C, strain arc18, hits give low values 1 | locus YLR371W, strain rom2, hits give low values 1.01 | locus YLR384C, strain iki3, hits give low values 1 | locus YLR418C, strain cdc73, hits give low values 0.998 | locus YML016C, strain PPZ1, hits give low values 1 | locus YML032C, strain rad52, hits give low values 0.998 | locus YML120C, strain ndi1, hits give low values 1.01 | locus YML124C, strain tub3, hits give low values 1 | locus YMR058W, strain fet3, hits give low values 1 | locus YMR078C, strain ctf18, hits give low values 1 | locus YMR125W, strain sto1, hits give low values 0.993 | locus YMR129W, hits give low values 1 | locus YMR205C, strain PFK2, hits give low values 1 | locus YMR223W, strain ubp8, hits give low values 1 | locus YMR231W, strain pep5, hits give low values 0.977 | [2] 1.05 | locus YNL067W, strain RPL9B, hits give low values 1.03 | locus YNL071W, strain lat1, hits give low values 1 | locus YNL209W, strain ssb2, hits give low values 1.01 | locus YNL233W, strain BNI4, hits give low values 1.02 | locus YNL248C, strain rpa49, hits give low values 1 | locus YNL250W, strain rad50, hits give low values 1.01 | locus YNL271C, strain bni1, hits give low values 0.996 | locus YNL298W, strain CLA4, hits give low values 1 | locus YNL307C, strain MCK1, hits give low values 1 | locus YNL322C, strain KRE1 (second series), hits give low values 0.996 | locus YNR049C, strain mso1, hits give low values 0.998 | locus YNR052C, strain pop2, hits give low values 1 | locus YOL006C, strain TOP1, hits give low values 1.06 | locus YOL012C, strain htz1 0.872 | locus YOL147C, strain pex11, hits give low values 1 | locus YOR001W, strain rrp6, hits give low values 1.01 | locus YOR061W, strain CKA2, hits give low values 0.997 | locus YOR069W, strain VPS5, hits give low values 1 | locus YOR070C, strain gyp1, hits give low values 1.02 | locus YOR080W, strain dia2, hits give low values 0.99 | locus YOR083W, strain WHI5, hits give low values 1 | locus YOR106W, strain vam3, hits give low values 1.01 | locus YOR136W, strain idh2, hits give low values 1.01 | locus YOR144C, strain elg1, hits give low values 0.987 | locus YOR184W, strain ser1, hits give low values 0.986 | locus YOR265W, strain rbl2, hits give low values 1.01 | locus YOR270C, strain vph1, hits give low values 1.03 | locus YOR290C, strain snf2, hits give low values 1.01 | locus YOR316C, strain cot1, hits give low values 1 | locus YPL051W, strain arl3, hits give low values 0.996 | [3] 1.01 | locus YPL078C, strain atp4, hits give low values 1 | locus YPL106C, strain sse1, hits give low values 0.99 | locus YPL240C, strain hsp82, hits give low values 0.999 | locus YPR119W, strain clb2, hits give low values 1 | locus YPR141C, strain kar3, hits give low values 0.985 | locus YPR163C, strain tif3, hits give low values 1 | locus YPR167C, strain met16, hits give low values 0.994 | strain wtn01, hits give low values 0.986
